Compound activity from PubChem BioAssay.
EphB4 ephrin blk = blocks human EphB4 binding to ephrin-B2. 97,000 tested, 0.15% active. inhibition, % at 7 µM. P54760. EphB4 LBD / TNYL-RAW-Alexa532 peptide, fluorescence polarization;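 active = inhibition above the screen-wide mean inhibition plus 3 SD, cut at about 15% in these data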;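 also: 0% = DMSO wells and 100% = excess unlabeled TNYL-RAW peptide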
ERa coact pot = enhances coactivator binding to human estrogen receptor alpha; P03372; TR-FRET ERalpha-LBD/SRC-Cy5 coactivator binding, 2 h; 100 = basal binding, no effect; coactivator binding (% of control), % at 25.6 µM; 86,000 tested, 1.3% active; AID 639; in the data active = activity above about 200%;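 also: binding measured in presence of low estradiol as agonist stimulus; 0% = peptide alone without receptor and 100% = receptor with peptide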
Target sequence (P03372 whole entry, looked up, the tested form may be a part): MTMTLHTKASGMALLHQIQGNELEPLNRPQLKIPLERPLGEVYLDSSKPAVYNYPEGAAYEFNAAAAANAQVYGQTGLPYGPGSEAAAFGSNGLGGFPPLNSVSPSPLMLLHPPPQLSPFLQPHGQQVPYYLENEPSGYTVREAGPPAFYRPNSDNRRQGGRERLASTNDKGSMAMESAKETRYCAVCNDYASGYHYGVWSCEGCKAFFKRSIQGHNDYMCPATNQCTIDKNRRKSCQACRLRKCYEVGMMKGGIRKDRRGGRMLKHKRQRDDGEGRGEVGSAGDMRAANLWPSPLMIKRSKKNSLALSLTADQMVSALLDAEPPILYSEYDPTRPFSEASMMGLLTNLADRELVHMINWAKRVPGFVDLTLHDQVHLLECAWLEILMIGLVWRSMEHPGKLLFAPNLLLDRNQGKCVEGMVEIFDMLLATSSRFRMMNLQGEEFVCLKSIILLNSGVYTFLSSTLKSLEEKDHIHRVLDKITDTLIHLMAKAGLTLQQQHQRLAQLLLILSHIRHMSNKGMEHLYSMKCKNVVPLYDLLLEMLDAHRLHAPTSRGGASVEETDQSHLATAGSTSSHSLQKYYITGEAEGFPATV
ERa coact inh = blocks coactivator binding to human estrogen receptor alpha; 86,000 tested, 1.7% active; TR-FRET ER-alpha LBD / SRC-1 peptide, estradiol-bound; inhibition, % at 25.6 µM; in the data active = inhibition above about 50%;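 also: 0% = receptor plus peptide control and 100% = peptide only without receptor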
ERb coact inh = blocks coactivator binding to human estrogen receptor beta; Q92731; TR-FRET ER-beta LBD / SRC1-Cy5 peptide binding; receptor agonist-loaded with 1 µM estradiol; inhibition, % at 25.6 µM; 86,000 tested, 1.3% active;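 active = compounds whose percent inhibition of the receptor-coactivator binding signal exceeds about 50% in the single-dose screen, limit read from the data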;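 also: 0% = receptor plus peptide wells without compound and 100% = peptide-only wells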
* marks the source's active call; other numbers are inactive results; [ ] = dose if it differs, or a comment. Hits are enriched below; roughly 2.8% of the tested compounds scored in any of these assays.

For CN(CCOc1ccc(-c2ccn(S(=O)(=O)c3cccc4ccccc34)n2)cc1)c1ccccn1 the results were EphB4 ephrin blk -2.
`COC(=O)C1CCN(C(=O)c2ccccc2Oc2ccccc2)CC1` gave EphB4 ephrin blk -5, ERa coact pot 121, ERa coact inh -9 and ERb coact inh -9.
Screening CSc1nc(N)c(C#N)c(-c2ccc(Cl)cc2)c1C#N returned EphB4 ephrin blk 0, ERa coact pot 255*[fluorescence artefact?], ERa coact inh 42 and ERb coact inh 34.
For CCOC(=O)COc1cccc2c(=O)n(CC(=O)N3CCCc4ccccc43)ccc12 the results were EphB4 ephrin blk 3, ERa coact pot 97, ERa coact inh 10 and ERb coact inh 51*[fluorescence artefact?].
Screening CCOC(=O)N1CCC(n2c(SCC(=O)NCc3ccccc3)nc3ccccc3c2=O)CC1 returned EphB4 ephrin blk 16*, ERa coact pot 117, ERa coact inh 4 and ERb coact inh 5.
`Cc1ccc(/C=C/c2ccc(=O)n(Cc3ccccc3Cl)n2)cc1` gave EphB4 ephrin blk 2, ERa coact pot 79, ERa coact inh 1 and ERb coact inh 0.
O=C(Nc1ccc(Cl)cn1)c1ccc2ccccc2n1 was read as EphB4 ephrin blk 3, ERa coact pot 99, ERa coact inh 3 and ERb coact inh -10.
CCOC(=O)N1CCC(NC(=O)Cn2ncn3c(cc4sc(CC)cc43)c2=O)CC1 was read as ERa coact pot 112, ERa coact inh 44 and ERb coact inh 57*[fluorescence artefact?].
For O=C(CSc1nc2ccccc2c(=O)n1CCCC(=O)N1CCCC1)NCc1ccco1 the results were EphB4 ephrin blk -3, ERa coact pot 109, ERa coact inh -1 and ERb coact inh 5.
Screening O=C(COC(=O)c1ccccc1Nc1ccccc1)NCc1ccco1 returned EphB4 ephrin blk 7, ERa coact pot 103, ERa coact inh -9 and ERb coact inh -2.
`CCN1C/C(=C\c2cccc(C)c2)c2nc3ccccc3c(C(=O)O)c2C1` gave EphB4 ephrin blk -7.
For Cc1cc(C(=O)CSc2nnc(-c3cccnc3)n2-c2ccccc2F)c(C)n1C the results were EphB4 ephrin blk -6, ERa coact pot 55, ERa coact inh 70* and ERb coact inh 31.
Screening CCOC(=O)CC(=O)CSc1nc(N)c(C#N)c(-c2ccc(F)cc2)c1C#N returned EphB4 ephrin blk -1, ERa coact pot 107, ERa coact inh -3 and ERb coact inh -9.
For CC(C)NC(=O)NC(=O)COC(=O)c1ccccc1Oc1ccccc1 the results were EphB4 ephrin blk -4.
Screening Cc1ccc(-c2cc(-c3ccc4c(c3)OCO4)c(C#N)c(N)n2)o1 returned EphB4 ephrin blk 5, ERa coact pot 18, ERa coact inh 82*[fluorescence artefact?] and ERb coact inh 27.
Screening COc1ccc(-c2nc(Cn3c(SCc4ccc(F)cc4)nc4ccncc43)c(C)o2)cc1OC returned EphB4 ephrin blk 5, ERa coact pot 188, ERa coact inh 42 and ERb coact inh 27.
CCCN1CCCc2cc(CN)ccc21 was read as EphB4 ephrin blk 6, ERa coact pot 59, ERa coact inh 41 and ERb coact inh 54*[fluorescence artefact?].
`S=c1[nH]nc(-c2ccc3ccccc3n2)o1` gave EphB4 ephrin blk 1, ERa coact pot 471*[fluorescence artefact?], ERa coact inh 0 and ERb coact inh -2.
Screening O=C1c2ccccc2C(=O)N1Cc1cc(-c2ccc(Cl)cc2)no1 returned EphB4 ephrin blk 3.
CC(C)CSc1nc2c(c(=O)[nH]c(=O)n2C)n1CC(O)COc1cccc2ccccc12 (stereo not given) was read as EphB4 ephrin blk -5, ERa coact pot 75, ERa coact inh 13 and ERb coact inh 56*.
Screening COc1cc2c(cc1OC)C(c1ccc(-c3cc(Cl)ccc3Cl)o1)=NCC2 returned EphB4 ephrin blk 0, ERa coact pot 253*[fluorescence artefact?], ERa coact inh 47 and ERb coact inh 36.
Cc1ccc(NC(=O)CSc2nnc(Cn3c(=O)sc4ccccc43)n2C)cc1Cl was read as ERa coact pot 360*, ERa coact inh 38 and ERb coact inh 35.
O=C/C(=C\Nc1ccccn1)c1nc2cc(Cl)ccc2o1 was read as EphB4 ephrin blk 0, ERa coact pot 102, ERa coact inh 66*[fluorescence artefact?] and ERb coact inh 28.
CCOc1ccc2nc(NCCNC(=O)Nc3cccc(C)c3)c(C#N)cc2c1 was read as EphB4 ephrin blk 3, ERa coact pot 121, ERa coact inh 51*[fluorescence artefact?] and ERb coact inh 11.
`O=C(c1cc(-c2cccs2)nc2ccccc12)N1CCN(S(=O)(=O)c2cccc(F)c2)CC1` gave EphB4 ephrin blk 1, ERa coact pot 126, ERa coact inh 8 and ERb coact inh 3.
Clc1cccc(Cl)c1/C=N\Nc1nccs1 was read as EphB4 ephrin blk 5.
`CSc1nc2ccc3nc(NC(=O)c4ccccc4)sc3c2s1` gave EphB4 ephrin blk -5, ERa coact pot 223*[fluorescence artefact?], ERa coact inh 55*[fluorescence artefact?] and ERb coact inh 48.
Cc1ccc(-c2nnc(-c3ccc(NC(=O)c4ccco4)cc3)o2)cc1 was read as EphB4 ephrin blk 4, ERa coact pot 455*, ERa coact inh 22 and ERb coact inh 12.
`CCC(=O)Oc1c(-c2ccccc2)c2nc3ccccc3nc2c2ccccc12` gave EphB4 ephrin blk 6, ERa coact pot 221*[fluorescence artefact?], ERa coact inh 39 and ERb coact inh 47.
Cc1ccc2[nH]c3c(=O)n(CCC4=CCCCC4)cnc3c2c1 was read as EphB4 ephrin blk 6, ERa coact pot 335*[fluorescence artefact?], ERa coact inh 13 and ERb coact inh 16.
Screening O=C(NCCN1CCCCCC1)c1ccc(N2CCCC2=O)cc1 returned EphB4 ephrin blk 5, ERa coact pot 155, ERa coact inh 55*[fluorescence artefact?] and ERb coact inh 22.
CCCCOc1ccc(-c2c(C#N)c(N)nc(SCC(N)=O)c2C#N)cc1 was read as EphB4 ephrin blk -2, ERa coact pot 271*[fluorescence artefact?], ERa coact inh 42 and ERb coact inh 41.
For Cc1sccc1C1C(C#N)=C(N)SC(N)=C1C#N the results were EphB4 ephrin blk 5, ERa coact pot 65, ERa coact inh -23 and ERb coact inh -19.
Screening Cc1ccc(S(=O)(=O)c2cc3c(=O)n4ccccc4nc3n(Cc3ccco3)c2=N)cc1C returned EphB4 ephrin blk 2, ERa coact pot 38, ERa coact inh 75*[fluorescence artefact?] and ERb coact inh 50*[fluorescence artefact?].
O=C(NC1CCCC1)c1ccc2nc[nH]c2c1 was read as EphB4 ephrin blk -3, ERa coact pot 110, ERa coact inh 3 and ERb coact inh 7.
`Nc1nonc1-n1nnc(C(=O)O)c1-c1cccs1` gave EphB4 ephrin blk 12, ERa coact pot 108, ERa coact inh -11 and ERb coact inh -9.
`O=C(COC(=O)Cc1ccc(S(=O)(=O)N2CCOCC2)s1)NCc1ccc(Cl)cc1` gave EphB4 ephrin blk 8.
Screening CC(=O)N1CCN(CCN=CC2=C(O)CC(c3cccs3)CC2=O)CC1 (stereo not given) returned EphB4 ephrin blk -6, ERa coact pot 80, ERa coact inh 4 and ERb coact inh 20.
Screening Cc1cc(C)cc(NC(=S)NCCN2CCOCC2)c1 returned EphB4 ephrin blk 2.
